From PubChem
Compounds with a hit are over-represented: about 2.3% of the library has one in this group of screens.
Mcl1 Noxa PPI: disrupts binding of human Mcl-1 to Noxa peptide; Q07820; TR-FRET Mcl-1/Noxa peptide binding, 2 h; inhibition, % at 21.7 µM; 220,000 compounds, 1.5% hits; AID 1022;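 active = compounds that cut the protein-peptide binding signal by more than 50% relative to plate controls in a single-dose test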;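 also: His-tagged Mcl-1 with rhodamine Noxa BH3 peptide and terbium anti-His antibody; 0% = Mcl-1 plus Noxa peptide wells and 100% = peptide-only wells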
Bcl-xL primary: blocks human Bcl-xL binding to Bim BH3 peptide. Q07817. GST-Bcl-xL / FITC-Bim BH3 peptide fluorescence polarization. inhibition, % at 10.9 µM. 320,000 compounds, 0.7% hits;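 active = inhibition above the mean of all tested compounds plus 3 SD, cutoff set per campaign, cut at about 30% in these data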;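 also: 0% = DMSO wells and 100% = unlabeled Bim-BH3 peptide competitor; inhibitors lower millipolarization by displacing the labeled peptide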
Target sequence (Q07817 whole entry, looked up): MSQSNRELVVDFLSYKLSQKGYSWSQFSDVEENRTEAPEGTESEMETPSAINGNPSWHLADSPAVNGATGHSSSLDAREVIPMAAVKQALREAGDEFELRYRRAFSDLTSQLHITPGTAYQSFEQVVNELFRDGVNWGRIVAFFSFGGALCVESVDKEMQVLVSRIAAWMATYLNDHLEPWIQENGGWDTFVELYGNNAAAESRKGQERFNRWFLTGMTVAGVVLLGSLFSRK
Mcl1 Bid PPI: Mcl-1/Bid interaction inhibition; 220,000 compounds, 0.97% hits; inhibition, % at 21.7 µM; Q07820; TR-FRET Mcl-1/Bid-Dy647 peptide binding, 1536-well;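 active = compounds that cut the binding signal by more than half at the single screening dose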;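 also: His-tagged Mcl-1 with europium anti-His antibody binding Bid BH3 peptide; 0% = Mcl-1 plus peptide wells and 100% = peptide-only wells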
GLD-1 RNA inh: GLD-1-TGE RNA interaction inhibition (C. elegans); Q17339; purified GLD-1 + fluorescein TGE RNA, fluorescence polarization; inhibition, % at 5.96 µM; 320,000 compounds, 0.44% hits; AID 2280;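 active = percent inhibition above a per-plate cutoff, the plate mean of test compounds plus 3 SD, cut at about 30% in these data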;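 also: 0% = DMSO wells with GLD-1 and probe and 100% = wells lacking GLD-1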
Target sequence (Q17339 whole entry, looked up): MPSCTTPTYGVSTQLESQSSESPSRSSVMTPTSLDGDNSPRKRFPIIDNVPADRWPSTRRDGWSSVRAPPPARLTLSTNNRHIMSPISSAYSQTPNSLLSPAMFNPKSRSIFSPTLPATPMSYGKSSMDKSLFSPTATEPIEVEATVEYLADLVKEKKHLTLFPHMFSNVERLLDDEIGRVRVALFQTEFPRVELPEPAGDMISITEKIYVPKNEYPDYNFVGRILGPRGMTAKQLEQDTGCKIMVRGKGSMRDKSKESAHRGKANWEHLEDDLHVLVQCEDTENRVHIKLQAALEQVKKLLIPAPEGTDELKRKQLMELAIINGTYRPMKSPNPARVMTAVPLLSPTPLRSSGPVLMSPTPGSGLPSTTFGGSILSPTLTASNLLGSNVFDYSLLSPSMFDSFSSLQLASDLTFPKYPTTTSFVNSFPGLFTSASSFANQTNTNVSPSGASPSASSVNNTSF
Bim-Mcl-1: human Bim-Mcl-1 interaction inhibition | Q07820 | Bead-based flow cytometry, Bim peptide-Mcl-1 binding | inhibition, % at 10 µM | 190,000 compounds, 0.1% hits; in the data active = inhibition above about 40%;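 also: 0% = no compound tracer wells and 100% = peptide blocker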
MCL1 BIM primary: disrupts human MCL1 binding to BIM-BH3 peptide | GST-MCL1 / FITC-Bim-BH3 fluorescence polarization | 320,000 compounds, 0.68% hits | Q07820 | inhibition, % at 10.9 µM;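 active = inhibition above the mean inhibition of all tested compounds plus 3 SD, set per campaign, cut at about 40% in these data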;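 also: 0% = DMSO wells and 100% = unlabeled Bim-BH3 peptide control; higher means more loss of mP so more displacement of Bim peptide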
BCLXL inh confirm: Bcl-xL (human) inhibition, MCL1 counter-screen confirmation; GST-Bcl-xL / FITC-Bim BH3 peptide FP binding; shares compounds with MCL1 BIM primary; AID 2166; 1,700 compounds, 54% hits; inhibition, % at 10.9 µM;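 active = inhibition above a cutoff equal to the mean inhibition of all tested compounds plus 3 SD, cut at about 30% in these data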;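 also: 0% = DMSO wells and 100% = unlabeled Bim BH3 control peptide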
MCL1 BIM confirm: MCL1-BIM-BH3 interaction inhibition, confirmation | shares compounds with MCL1 BIM primary | GST-MCL1 / FITC-Bim-BH3 fluorescence polarization | inhibition, % at 10.9 µM | 1,700 compounds, 61% hits | AID 2168;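 active = inhibition above the average of all tested compounds plus 3 SD, cut at about 40% in these data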;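 also: 0% = DMSO wells and 100% = unlabeled Bim-BH3 control peptide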
* hit, by the source's call; i = inactive; . = not tested or not shown; + = active, no number.

SMILES | Mcl1 Noxa PPI | Bcl-xL primary | Mcl1 Bid PPI | GLD-1 RNA inh | Bim-Mcl-1 | MCL1 BIM primary | others
COc1ccc(N2C(=O)CC(N3CCC(n4c(=O)[nH]c5ccccc54)CC3)C2=O)cc1 (configuration not stated) | 23 | 3 | -9 | 7 | 2 | -4
CC(NC1=NCCS1)c1ccccc1 (configuration not stated) | 5 | -3 | -12 | 0 | 0 | 4
O=C1NC(=S)N(c2ccccc2)C(=O)/C1=C/c1ccco1 | . | 47* | . | 25 | . | 53* | BCLXL inh confirm=18;MCL1 BIM confirm=24
CCOc1cccc(OCC)c2c(C)[n+](CC3CCCO3)c(C)c1-2 (configuration not stated) | 27 | 53* | 36 | 32* | -3 | 62* | BCLXL inh confirm=17;MCL1 BIM confirm=17
COCCCNC(=O)Cn1cc(/C=C2\C(=O)NC(=O)N(c3ccccc3F)C2=O)c2ccccc21 | . | 2 | . | -22 | . | 100* | BCLXL inh confirm=117*;MCL1 BIM confirm=133*
CCN1/C(=C\C=C\C2=[N+](CC)c3ccccc3C2(C)C)C(C)(C)c2ccccc21 | i | + | -9 | + | 0 | + | BCLXL inh confirm=+;MCL1 BIM confirm=+
CN1Cc2cccnc2N(C)Cc2cc(Cl)ccc21 | -6 | 3 | -24 | -6 | 0 | 4
CCCCn1c(C)c(C(=O)O)c2cc(OC)c3ccccc3c21 | . | 0 | . | 7 | . | 4
Clc1cccc(Cl)c1CN1CCN(c2ccccc2)CC1 | 4 | 2 | -37 | 0 | 0 | 7
O=C1NC(=S)NC(=O)C1=Cc1ccc2c(c1)CCN2CCCCl | 100* | 29 | 30 | 4 | . | 74* | BCLXL inh confirm=-11;MCL1 BIM confirm=-15
CCCNS(=O)(=O)c1ccc(OCC(=O)N2CCN(Cc3ccc4c(c3)OCO4)CC2)c(C)c1 | . | 1 | . | 3 | . | 4
COc1ccc(CCNCC2CCCO2)cc1 (configuration not stated) | . | 4 | . | 10 | . | 6
C[C@]12CCC3C(CC[C@@H]4C[C@H](O)CC[C@]34C)C1CCC2=O (some centres not stated) | . | . | . | 4 | . | .
CC1=NCCc2c1[nH]c1cc(O)ccc21 | . | + | . | + | . | + | BCLXL inh confirm=+;MCL1 BIM confirm=+
O=c1[nH]c(=O)n(C2CCCCC2)c(O)c1/C=C/C=Nc1ccccc1 | 9 | -72 | -48 | -139 | . | -115
CNC(C(=O)c1ccccc1)C(OC)c1cccc([N+](=O)[O-])c1 (configuration not stated) | 7 | 4 | 1 | 3 | . | 5
CC(C)N1CCN(c2ccc(O)cc2)CC1 | 54* | 25 | -67 | 5 | -6 | 23
Cc1nc2ccccc2c(=O)n1-c1cccc(O)c1 | -6 | 3 | -7 | -4 | -1 | 1
CC(C)(C)C(O)C(Oc1ccc(Cl)cc1)n1cncn1 (configuration not stated) | 2 | 0 | 76* | 1 | -2 | 8
CCC(=Nc1ccccc1N)c1c(O)[nH]c(=O)[nH]c1=O | . | 6 | . | -6 | . | 9
N=C1c2ccccc2CN1NC(=O)c1ccc(F)cc1 | -20 | 1 | -9 | -6 | 0 | 3
Cc1cccc(CN2CCCC(C(=O)c3ccc4c(c3)OCO4)C2)n1 (configuration not stated) | 18 | 3 | 1 | -4 | -4 | 1
COc1cccc(-n2c(/C=C/c3ccc(O)c(O)c3)nc3ccccc3c2=O)c1 | 56* | 5 | -6 | -54 | -1 | 11
Cc1ccc(/C=C2/Sc3ccc(C(=O)N4CCC5(CC4)OCCO5)cc3NC2=O)cc1 | . | 106* | . | 75* | . | 125* | BCLXL inh confirm=108*;MCL1 BIM confirm=131*
O=c1[nH]c2ccccc2n1CCCN1CCC(n2c(=O)[nH]c3cc(Cl)ccc32)CC1 | 23 | 37* | -9 | 29 | 0 | 54* | BCLXL inh confirm=10;MCL1 BIM confirm=6
SMILES | Mcl1 Noxa PPI | Bcl-xL primary | Mcl1 Bid PPI | GLD-1 RNA inh | Bim-Mcl-1 | MCL1 BIM primary | others
CCOC(=O)c1c(-n2c(C)cc(/C=C3/C(=O)NC(=O)N(CC)C3=O)c2C)sc2c1CCCC2 | . | 3 | . | 12 | . | -2
CN(C)[C@@H]1C(=O)C(C(N)=O)=C(O)[C@@]2(O)C(=O)C3=C(O)c4c(O)ccc(Cl)c4[C@@](C)(O)[C@H]3C[C@@H]12 | . | 5 | . | -1 | . | 14
C=CCN1CCc2cccc3c2[C@H]1Cc1ccc(O)c(O)c1-3 | . | 23 | . | 1 | . | 43* | BCLXL inh confirm=33*;MCL1 BIM confirm=67*
N#CCC(=O)NN1Cc2ccccc2C1=N | 12 | 75* | 0 | 0 | -7 | 2
CN(C)[C@@H]1C(=O)C(C(N)=O)=C(O)[C@@]2(O)C(=O)C3=C(O)c4c(O)cccc4[C@@](C)(O)C3C[C@@H]12 (some centres not stated) | . | 25 | . | 2 | . | 51* | BCLXL inh confirm=17;MCL1 BIM confirm=26
Cc1cc(O)c(CN2CC=C(c3ccccc3)CC2)cc1C(C)C | . | -4 | . | -6 | . | -1
O=C(O)CCn1cc(C=C2C(=O)NC(=S)NC2=O)c(-c2cc3ccccc3oc2=O)n1 | 81* | . | 5 | . | 2 | .
O=C(O)CCn1cc(C=C2C(=O)NC(=S)NC2=O)c(-c2ccccc2)n1 | 62* | 4 | -52 | 5 | 2 | -10
C=CCN1C(=O)NC(=O)/C(=C\c2ccc(-c3ccccc3[N+](=O)[O-])o2)C1=O | 15 | 5 | -52 | 6 | -8 | 29
CCOC(=O)c1cc(C(O)(C(=O)OC)C(F)(F)F)c(/N=C/N(C)C)o1 (configuration not stated) | 86* | 5 | -23 | -1 | 0 | 4
O=c1[nH]c(=S)n(-c2ccc(Cl)cc2)c(O)c1C=Nc1ccc(N2CCOCC2)cc1 | -2 | 166* | -15 | -21 | 3 | + | BCLXL inh confirm=185*;MCL1 BIM confirm=+
O=C(c1ccc(F)cc1)N1CCC2(CC1)OCCO2 | . | 2 | . | 2 | . | -3
Cc1ccc(/C=C2\C(=O)NC(=S)N(c3ccccc3F)C2=O)s1 | 93* | 11 | 19 | 1 | 0 | 26
C=C(C=O)CC1CC(O)[C@]2(C)OC3CC4OC5C[C@]6(C)O[C@]7(C)CCC8OC9C[C@]%10(C)OC%11C(C)=CC(=O)OC%11CC%10OC9C[C@@H](C)C8OC7CC6O[C@]5(C)CC5OC5C4OC3CC2O1 (some centres not stated) | 10 | 7 | 78* | -6 | -3 | 15
O=C1NC(=O)N(Cc2ccco2)C(=O)/C1=C/c1ccc(-c2cccc([N+](=O)[O-])c2)o1 | 93* | 17 | -2 | -4 | 8 | 43* | BCLXL inh confirm=24;MCL1 BIM confirm=62*
Cc1ccc(-c2nc3ccccc3c(=O)n2-c2cccc(O)c2)cc1 | 22 | 31* | -16 | 6 | -1 | 24
COc1ccccc1CCNCc1cccc(C(F)(F)F)c1 | . | 6 | . | 0 | . | 10
O=C(O)c1ccc(-n2c(O)c(/C=C3\C=Nc4ccccc43)c(=O)[nH]c2=O)cc1 | . | 0 | . | -17 | . | -12
